Screen size: about 350,000 compounds; about 31,000 (8.9%) were called active. Not shown: some 15% with an inconclusive outcome. The sample as a whole holds a higher share of actives than the screen did. A number with no mark means an inactive call. Calls follow the shape of the dose curve; as a rule, active = well fitted inhibition curve with a large enough effect; inconclusive = small, poorly fitted or top-dose-only effect; inactive = no such curve, though single readings can be large or run the other way.
% is scaled to controls: 0 for no effect and ±100 for the full control effect; potency is read from the fitted curve at half-maximal effect.

The target of the experiment is Histone-lysine N-methyltransferase EHMT2 (Homo sapiens) (UniProt Q96KQ7). Briefly: qHTS Assay for Inhibitors of Histone Lysine Methyltransferase G9a. Also: nearly all actives have a fitted effect of over 75% in size. Particulars: G9a H3K9 monomethylation, AlphaScreen, 2 h; series mostly up to 59 µM; activity, negative = inhibition: at the top concentration. The text has this: Methylated lysines, on the N-terminal tails of histone proteins serve as epigenetic markers to recruit factors that can then modify local chromatin structure to lead to functional consequences. G9a and other members of the SUV39 family of the SET domain-containing superfamily of histone lysine methyltransferases (HMT) have been identified to specifically methylate Lys9 of histone H3 (H3K9). G9a catalyzes the mono- and di-methylation of H3K9 in mammalian euchromatic regions, where the resulting H3K9me2 is indicative of transcriptional repression. […] The inhibition of G9a will result in transcriptional activation and work synergistically with DNA methyltransferase and histone deacetylase inhibitors, to kill cancer cells. This qHTS assay for identification of G9a inhibitors is a chemiluminescence based AlphaScreen (PerkinElmer). Methylation of biotinylated-histone peptide is measured through specific antibody-based detection, in conjunction with streptavidin-coated donor and anti-IgG antibody-coated acceptor beads. The method is particularly well suited for detection of inhibitors acting by the desired histone peptide competitive mechanism and is applicable to testing other HMTs. Although AlphaScreen has significant advantages with its utility in a variety of epigenetic target assays, the primary screening data provided in this deposition should be used with caution due to the prevalence of screening artifacts. An AlphaScreen counterscreen is highly recommended to be run against any putative actives to eliminate non specific artifacts. Alternatively, one can use other AlphaScreen assays in PubChem to filter out promiscuous hits. Quinn et al. A chemiluminescence-based method for identification of histone lysine methyltransferase inhibitors. Mol Biosyst 6(5): 782-8. 2010. PMID: 20567762 [2] Baell,Holloway. New substructure filters for removal of pan assay interference compounds (PAINS) from screening libraries and for their exclusion in bioassays. J Med Chem. 53(7):2719-40. 2010. PMID: 20131845 NIH Molecular Libraries Probe Production Network [MLPCN] NIH Chemical Genomics Center [NCGC] Structural Genomics Consortium (SGC) NIH Grant: 5U54 MH084681-02
Sequence of Histone-lysine N-methyltransferase EHMT2 (Homo sapiens) (Q96KQ7 913-1193 limits assumed): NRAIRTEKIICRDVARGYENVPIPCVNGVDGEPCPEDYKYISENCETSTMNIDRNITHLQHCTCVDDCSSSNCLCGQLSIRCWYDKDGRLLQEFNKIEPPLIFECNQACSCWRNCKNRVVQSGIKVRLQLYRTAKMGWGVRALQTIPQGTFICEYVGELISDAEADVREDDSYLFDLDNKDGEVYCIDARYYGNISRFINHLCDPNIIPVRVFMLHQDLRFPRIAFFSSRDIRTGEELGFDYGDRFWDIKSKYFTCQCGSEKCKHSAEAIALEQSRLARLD
To each well of a 1,536w plate, 2ul of HMT enzyme (final 20nM) were added, using a nanoliter dispenser. The G9a- and GLP-inhibitor BIX-01294 (CID: 25150857) are used as an intraplate control, with a 16-point titration in duplicate. A Kalypsys pin-tool transferred 23nl of library compound solution in DMSO to each well. Following a 15 min incubation of enzyme with compounds at room temperature, 1ul mixture of b-H3K9 peptide substrate (final 500nM) and SAM cofactor (final 20uM) were added. Reactions were allowed to proceed at room temperature for 2 hours. Methylated b-H3K9 peptide product was detected with 0.5 ug/mL rabbit polyclonal anti-monomethyl histone H3K9 antibody (Abcam Inc., Cambridge, MA) and 20 ug/mL each streptavidin-coated donor and anti-rabbit IgG acceptor AlphaScreen beads. Antibody and beads were added in a 1ul dispense, for a final volume of 4ul, and plates were incubated, protected from the light, for 10 min at room temperature. Microplates were then read on an EnVision multilabel plate reader using the 1,536 plate HTS AlphaScreen aperture (excitation time 80 ms, measurement time 240 ms).
Background: Quantitative high-throughput screening tests each substance at several concentrations.
For `O=[N+]([O-])c1ccc(N2CCN(c3ccc(O)cc3)CC2)c(Cl)c1`, the Potency was 3.16 µM (active).

`Cc1cccc(C(=O)Nc2ccc(Oc3cnccn3)cc2)c1`: the “activity, negative = inhibition” value was -1.31% [at 2.33 µM].

Regarding `CCN1CCN(c2cc(C)c3cc(NC(=O)c4cc(Cl)ccc4OC)ccc3n2)CC1`, the “activity, negative = inhibition” value is -24.6%.

For the compound `O=C(C1=C(O)C(=O)N(Cc2ccccc2)C1c1ccco1)c1ccco1` (configuration not stated), the activity, negative = inhibition is 0.744% [at 12.7 µM].

Regarding `Cc1noc(/C=C/N(C)C)c1S(=O)(=O)N1CCCC(C(=O)Nc2cccc(F)c2)C1` (configuration not stated), the “activity, negative = inhibition” value is 2.19%. In the case of `Cc1ccc(-c2csc(NC(=O)c3cnccn3)n2)cc1C`, the “activity, negative = inhibition” value was -3.35%. With `COc1cc(NC(=O)COC(=O)CSc2ccc3ccccc3c2)c(C)cc1[N+](=O)[O-]`, the “activity, negative = inhibition” value is -14.8%. Regarding `O=C(/C=C/c1cccc([N+](=O)[O-])c1)OCC(=O)N1CCOCC1`, the “activity, negative = inhibition” value is 12.5% [at 12.7 µM]. Regarding `CCc1noc(C)c1C(=O)Oc1ccc(N(C)S(=O)(=O)c2ccc(C)c(C)c2)cc1`, the “activity, negative = inhibition” value was 15.4% [at 12.7 µM]. On to `COc1ccc(S(=O)(=O)N2CCCCC2)cc1NC(=O)c1cc([N+](=O)[O-])ccc1N1CCOCC1`, for which the “activity, negative = inhibition” value is -29.7% [at 102 µM].

For the compound `COc1cccc(C(=O)CC(=O)C(=O)Nc2ccc([N+](=O)[O-])cc2C)c1`, the “activity, negative = inhibition” value is -37.1% [at 102 µM]. For `COC(=O)COc1ccc2c(c1C)O/C(=C\c1ccco1)C2=O`, the Potency is 8.91 µM (active). For `O=C1/C(=C/c2coc3ccc(O)cc3c2=O)SC(=S)N1c1ccccc1`, the “activity, negative = inhibition” value is -31.3% [at 12.7 µM]. Take `COc1ccc(S(=O)(=O)N2CCN(c3ccc(F)cc3)CC2)cc1-c1noc(C)n1`: the “activity, negative = inhibition” value is 6.56%.

Take `COCCNS(=O)(=O)c1cc(-c2nn3c(C)nnc3c3ccccc23)ccc1C`: the “activity, negative = inhibition” value was -0.274%.

`COC(=O)c1cccc(NC(=O)CSc2nc(C)cc(=O)[nH]2)c1`: the “activity, negative = inhibition” value was -39.9%. On the same count and under the same terms, the value for `Cc1c(Cl)cccc1NC(=O)N1CCN(C(=O)c2nsc3ccccc23)CC1` was 5.81%; that for `O=C(c1cccc([N+](=O)[O-])c1)N1CCN(C(=O)c2ccco2)CC1` was -8.6% [at 102 µM]. `COc1cc(OC)c2c(c1)OC(=O)CC2c1cc(OC)c(OC)c(OC)c1` (configuration not stated): the activity, negative = inhibition was 29.5% [at 102 µM]. With `COc1ccccc1N1CCN(C(=O)c2ccc(S(=O)(=O)N3CCCCC3)cc2)CC1`, the “activity, negative = inhibition” value was -28.9% [at 12.7 µM]. Turning to `O=C1C=CC(=O)N1c1ccc(N2CCCCC2)cc1`, the Potency was 0.562 µM (active). Regarding `Cc1cccc(C(=O)NC(=S)N(C)C2CCCCC2)c1`, the activity, negative = inhibition was -7.56% [at 102 µM]. Turning to `CCc1ccc(C2CC(=O)c3c([nH]c(C(=O)OCc4ccc(C)cc4)c3C)C2)cc1` (configuration not stated), the “activity, negative = inhibition” value is -1.01%. For `CC(=O)N1CCCc2cc(S(=O)(=O)N3CCC(C(=O)NCc4ccc(F)cc4)CC3)ccc21`, the “activity, negative = inhibition” value was 22.6%.

Consider `S=C(NCc1ccco1)NCc1ccccc1Cl`, for which the “activity, negative = inhibition” value is -7.27% [at 102 µM].

Consider `O=C(Nc1cccc([N+](=O)[O-])c1)Nn1cnnc1`, for which the “activity, negative = inhibition” value was 14.3% [at 102 µM].

`CC(O)CN(Cc1ccc(Cl)cc1)CC(C)O` (configuration not stated): the Potency is 14.1 µM (active).

Turning to `CCOC(=O)C1CCN(C(=O)COC(=O)C2CCN(S(=O)(=O)c3ccc4c(c3)OCCO4)CC2)CC1`, the activity, negative = inhibition is -35.2% [at 102 µM]. As for `O=S(=O)(NCCc1ccccc1)c1ccccc1`, the “activity, negative = inhibition” value is -4.81%. In the case of `O=C(Nc1cccc(-c2nc3ccccc3o2)c1)c1cccc(Br)c1`, the “activity, negative = inhibition” value is -4.65%. Take `Cc1ccc(-c2noc(C3CCCN(C(=O)c4cccc(Cl)c4)C3)n2)o1` (configuration not stated): the Potency is 39.8 µM (active).

On to `Oc1ccccc1C1=NN(c2ccccc2)C(c2ccccc2)C1` (configuration not stated), for which the activity, negative = inhibition was 99% [at 102 µM]. `CC(C)(C)c1ccc(C(=O)NCCn2c(N)c(C#N)c3nc4ccccc4nc32)cc1`: the “activity, negative = inhibition” value is 23.9% [at 102 µM]. `Cc1ccc(N/N=C2\COC(C)(C)CC2=O)cc1`: the Potency was 44.7 µM (active). Turning to `C/C(=N/Nc1ccc(Cl)cc1)c1cnnc(-c2ccccc2)n1`, the Potency is 39.8 µM (active).

As to `CCOc1ccc2nc(N3CCCC(C(=O)Nc4cc(C)ccc4C)C3)sc2c1` (configuration not stated), the “activity, negative = inhibition” value was -27.6%. Turning to `CCCS(=O)(=O)Nc1c(C(=O)O)[nH]c2ccccc12`, the Potency was 39.8 µM (active). With `O=C(CSc1nnc(-c2ccco2)n1-c1ccccc1)NCCc1ccccc1`, the “activity, negative = inhibition” value is 21.7%.

For the compound `Cc1ccc(N(Cc2cc3ccccc3[nH]c2=O)C(=O)c2cccs2)cc1`, the “activity, negative = inhibition” value is -5.43%. Consider `CCN1C(=O)[C@H]2[C@@H](c3ccc(-c4ccc(F)cc4)cc3)N[C@@](Cc3ccccc3)(C(=O)OC)[C@H]2C1=O`, for which the activity, negative = inhibition is 15.2% [at 2.33 µM].

As for `CSc1ccc(C2C(C(=O)Nc3ccccc3)=C(C)Nc3nc4ccccc4n32)cc1` (configuration not stated), the “activity, negative = inhibition” value was -23.8%. As to `CNC(=S)Nc1ccc([N+](=O)[O-])cc1`, the Potency is 56.2 µM (active). Regarding `CCN(CC)S(=O)(=O)c1ccc(N2CCCC2)c(NS(=O)(=O)c2cccs2)c1`, the Potency was 28.2 µM (active).

In the case of `COc1cc(C2C(C(=O)c3ccc(C)o3)=C(O)C(=O)N2Cc2cccnc2)ccc1O` (configuration not stated), the “activity, negative = inhibition” value is -13.2%. Still for that read-out and setting: the value for `COc1cc(-c2noc(-c3ccc(N4CCCC4)c([N+](=O)[O-])c3)n2)cc(OC)c1OC` was -34%; that for `CCn1c(=O)c(=O)[nH]c2c(=O)oc3ccc(S(=O)(=O)Nc4ccc(OC)cc4)cc3c21` was -14% [at 102 µM]. On to `COc1ccccc1C(=O)Nn1cnnc1`, for which the “activity, negative = inhibition” value is 10.5% [at 102 µM].

The values are drawn from PubChem BioAssay AID504332 (National Center for Advancing Translational Sciences (NCATS), 2011).
